# Reference: PubChem BioAssay (EPA / NIEHS)
# Records with an inconclusive call do not appear. Calls of active or inactive are those of the source. The calls were made as follows, unless noted: active = hit-call score of the fitted dose curve at least 0.9, where 1 is the maximum; inconclusive = response in the unintended direction; inactive = score below 0.9.
# Columns and labels:
# [1] = tested on: SERPINA7 (gene 6906); assay: CCTE_GLTED_hTBG: CCTE's human Thyroxine-binding Globulin (TBG) Inhibition Assay, Great Lakes Toxicology and Ecology Division (GLTED) Lab (AID 2284343);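 also: active chemicals lower fluorescence versus DMSO baseline by displacing probe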
# Outline: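 Fluorescence (ex 380/em 475) reports ANSA displaced from human TBG after a 2 h incubation with test chemical, without cells. Loss of signal indicates displacement, with DMSO serving as baseline.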
# [2] = TAMU_PeakParms_SingleDonor1434_Asystole: Texas A&M University (TAMU) 1.5-hr Human Induced Pluripotent Stem Cell (iPSC)-derived Cardiomyocytes Calcium (Ca+2) Flux Assay for Cardiotoxicity: Asystole (quiescence of beating) (AID 2284328)
# Outline: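 Average Ca2+-flux peak frequency (beats/s) was recorded in single-donor iPSC-derived cardiomyocytes after 90 min exposure (0.2–100 uM final, 0.5% DMSO). Asystole POD set as EC95 against DMSO, no preprocessing.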
# [3] = CCTE_Padilla_ZF_Score.Craniofacial: CCTE's 144 Hour Post-fertilization zebrafish Assay Score for Craniofacial Malformation, Padilla Lab (AID 2284405; active = hit-call score of the fitted dose curve at least 0.9, where 1 is the maximum; inactive = score below 0.9)
# Outline: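 Craniofacial defects were scored at 6 dpf by two blinded observers using stereomicroscopy. Exposure of wild-type embryos began at 6–8 hpf in sealed wells of 10% Hanks' solution at 26C, with chemical removed by rinsing at 5 dpf.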
# [4] = CCTE_Padilla_ZF_Score.Edema: CCTE's 144 Hour Post-fertilization zebrafish Assay Score for Edema Malformation, Padilla Lab (AID 2284406; active = hit-call score of the fitted dose curve at least 0.9, where 1 is the maximum; inactive = score below 0.9)
# Outline: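 Edema scored at 6 dpf by two blinded observers under a stereo microscope, in single outbred wild-type larvae exposed from 6-8 hpf in sealed wells (Hanks', 26C, 14:10 h light) and chemical-free after a 5 dpf rinse.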
# [5] = CCTE_Padilla_ZF_Score.Spine: CCTE's 144 Hour Post-fertilization zebrafish Assay Score for Spine Malformation, Padilla Lab (AID 2284407; active = hit-call score of the fitted dose curve at least 0.9, where 1 is the maximum; inactive = score below 0.9)
# Outline: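 Spine malformation scored at 6 dpf by two independent blinded observers under stereomicroscope, after static sealed exposure from 6–8 hpf at 26C in Hanks' solution with rinse on 5 dpf. Positive-direction fit against DMSO control.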
# [6] = CCTE_Padilla_ZF_Score.Swim_bladder: CCTE's 144 Hour Post-fertilization zebrafish Assay Score for Swim Bladder Malformation, Padilla Lab (AID 2284408; active = hit-call score of the fitted dose curve at least 0.9, where 1 is the maximum; inactive = score below 0.9)
# Outline: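 Swim bladder inflation scored at 6 dpf by two blinded observers under a stereo microscope. Exposure ran from 6–8 hpf in sealed wells of 10% Hanks' at 26C, with rinsing at 5 dpf; DMSO served as baseline.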
# [7] = CCTE_Padilla_ZF_Score.Position: CCTE's 144 Hour Post-fertilization zebrafish Assay Score for Position, Padilla Lab (AID 2284409; active = hit-call score of the fitted dose curve at least 0.9, where 1 is the maximum; inactive = score below 0.9)
# Outline: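 Wild-type zebrafish embryos (with chorions) exposed singly from 6–8 hpf in sealed wells of Hanks' solution at 26C, rinsed at 5 dpf. At 6 dpf, blinded assessors scored abnormal water-column position by brightfield stereomicroscopy, relative to DMSO.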
# [8] = CCTE_Padilla_ZF_Score.Living: CCTE's 144 Hour Post-fertilization zebrafish Assay Score for Viability, Padilla Lab (AID 2284410; active = hit-call score of the fitted dose curve at least 0.9, where 1 is the maximum; inactive = score below 0.9;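 also: larval death at 6 dpf judged by absent heartbeat or coagulation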)
# Outline: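 Mortality at 6 dpf, judged as absent heartbeat or coagulation by two blinded observers, after sealed static exposure beginning at 6–8 hpf at 26C. Larvae were rinsed free of chemical at 5 dpf, and activity was fitted relative to DMSO.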
# [9] = CCTE_Padilla_ZF_Score.Tail: CCTE's 144 Hour Post-fertilization zebrafish Assay Score for Tail Malformation, Padilla Lab (AID 2284414; active = hit-call score of the fitted dose curve at least 0.9, where 1 is the maximum; inactive = score below 0.9)
# Outline: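 Tail malformations were scored at 6 dpf by two blinded assessors under a stereo microscope. Chorionated embryos had been exposed from 6-8 hpf in sealed wells of 10% Hanks' at 26 C, then rinsed free of chemical at 5 dpf.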
# [10] = CCTE_Padilla_ZF_Score.Blood_pooling: CCTE's 144 Hour Post-fertilization zebrafish Assay Score for Blood Pooling, Padilla Lab (AID 2284415; active = hit-call score of the fitted dose curve at least 0.9, where 1 is the maximum; inactive = score below 0.9)
# Outline: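 Blood pooling was scored at 6 dpf under a stereo microscope by two blinded assessors, fitted upward against DMSO. Single embryos were dosed at 6–8 hpf in 10% Hanks', kept sealed at 26C (14:10 h cycle) and rinsed at 5 dpf.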
# [11] = CCTE_Padilla_ZF_Score.Any: CCTE's 144 Hour Post-fertilization zebrafish Assay Score for Any Mortality or Malformation, Padilla Lab (AID 2284416; active = hit-call score of the fitted dose curve at least 0.9, where 1 is the maximum; inactive = score below 0.9)
# Outline: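 Wild-type zebrafish embryos with chorions, one per well in 10% Hanks' from 6–8 hpf, dosed in sealed plates at 26 C, 14:10 h light:dark; rinsed at 5 dpf; blinded scoring at 6 dpf for death or malformation, versus DMSO.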
# [12] = IUF_NPC1_cytotoxicity_72hr: Cytotoxicity Assessment at 72 hours in the Leibniz Research Institute for Environmental Medicine (IUF) Neural Progenitor Cell Proliferation Assay (NPC1) (AID 2284332);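 also: rising LDH signal means more cytotoxicity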
# Outline: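 LDH in supernatant, resazurin→resorufin fluorescence (RFU), 72 h exposure, no re-dosing. Cells: primary hNPC spheres, one per well, EGF+FGF medium, 37C/5% CO2, pH 7.2-7.6. Fit: positive direction vs baseline and dynamic range.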
# [13] = CCTE_Mundy_HCI_iCellGluta_NOG_NeuronCount: CCTE's Neurite Outgrowth Assay in iCellGluta cells for Neuron Count, Mundy Lab (AID 2284340);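 also: cells fixed about 48 h after compound addition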
# Outline: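 Neuron count read by automated high-content imaging of Hoechst 33342 and betaIII-tubulin/Alexa Fluor-488 labelling in human iPSC glutamatergic neurons. Activity fitted relative to DMSO.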
# [14] = CCTE_Mundy_HCI_iCellGluta_NOG_NeuriteCount: CCTE's Neurite Outgrowth Assay in iCellGluta cells for Neurite Count, Mundy Lab (AID 2284342);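 also: chemical exposure about 48 hours starting 2 hours after plating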
# [15] = tested on: Brachyury (BRA) Protein Expression, Deisenroth Lab, TBXT (gene 6862); assay: CCTE_Deisenroth_DEVTOX-GLR_legacy_Bra: (Legacy) CCTE's DevTox GLR-Endo Assay Evaluation of Brachyury (BRA) Protein Expression, Deisenroth Lab (AID 2284329; active = hit-call score of the fitted dose curve at least 0.9, where 1 is the maximum; inactive = score below 0.9)
# Outline: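 Percent Bra-positive cells, scored by high-content imaging against a threshold of 5x BMAD over the undifferentiated control median, with the 0.2% DMSO median subtracted. RUES2-GLR cultures were dosed twice at 24 h intervals across a 48 h differentiation, at 1 nM–200 uM in ten steps, with n=4 replicates.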
# [16] = CCTE_Deisenroth_DEVTOX-GLR_legacy_CellCount: (Legacy) Viability Assessment in CCTE's DevTox GLR-Endo Assay, Deisenroth Lab (AID 2284331; active = hit-call score of the fitted dose curve at least 0.9, where 1 is the maximum; inactive = score below 0.9); settings: actives raise or lower the signal
# Outline: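 Nuclei count by fluorescence high-content imaging (5 fields/well) after 48 h differentiation of RUES2-GLR cells. Two exposures, 24 h apart; 1 nM - 200 uM series; n=4. Bidirectional fit vs DMSO.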
# [17] = tested on: SRY-box transcription factor 17 (SOX17) Protein Expression, Deisenroth Lab, SOX17 (gene 64321); assay: CCTE_Deisenroth_DEVTOX-GLR_legacy_Sox17: (Legacy) CCTE's DevTox GLR-Endo Assay Evaluation of SRY-box transcription factor 17 (SOX17) Protein Expression, Deisenroth Lab (AID 2284341; active = hit-call score of the fitted dose curve at least 0.9, where 1 is the maximum; inactive = score below 0.9); settings: actives raise or lower the signal
# Outline: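 RUES2-GLR human pluripotent cells, seeded 24 h, then differentiated 48 h in defined media with two chemical exposures 24 h apart (1 nM - 200 uM, 10 points). Sox17+ fraction from high-content fluorescence imaging; bidirectional fit versus 0.2% DMSO.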
# [18] = tested on: SRY-box transcription factor 2 (SOX2) Protein Expression, Deisenroth Lab, SOX2 (gene 6657); assay: CCTE_Deisenroth_DEVTOX-GLR_legacy_Sox2: (Legacy) CCTE's DevTox GLR-Endo Assay Evaluation of SRY-box transcription factor 2 (SOX2) Protein Expression, Deisenroth Lab (AID 2284346; active = hit-call score of the fitted dose curve at least 0.9, where 1 is the maximum; inactive = score below 0.9)
# Outline: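 Percent Sox2-positive cells was scored by high-content imaging of 5 fields per well. Positivity cutoff was 5x BMAD over the directed endoderm control, and the DMSO median was subtracted. Cells were RUES2-GLR, dosed twice at 24-h intervals over 48 h of differentiation (1 nM-200 uM).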
# [19] = tested on: SRY-box transcription factor 2 (SOX2) Protein Expression, Deisenroth Lab, SOX2 (gene 6657); assay: CCTE_Deisenroth_DEVTOX-GLR_Endo_SOX2: CCTE's DevTox GLR-Endo Assay Evaluation of SRY-box transcription factor 2 (SOX2) Protein Expression, Deisenroth Lab (AID 2284412)
# Outline: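 Endpoint is percent SOX2-positive cells (SOX2+ count/total cells) minus 0.2% DMSO control, from high-content imaging of fixed, nuclear-stained RUES2-GLR cells. Dosing twice at 24 h intervals over 48 h differentiation, 1 nM–200 uM in 10 points.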
# [20] = tested on: SRY-box transcription factor 17 (SOX17) Protein Expression, Deisenroth Lab, SOX17 (gene 64321); assay: CCTE_Deisenroth_DEVTOX-GLR_Endo_SOX17: CCTE's DevTox GLR-Endo Assay Evaluation of SRY-box transcription factor 17 (SOX17) Protein Expression, Deisenroth Lab (AID 2284413; active = hit-call score of the fitted dose curve at least 0.9, where 1 is the maximum; inactive = score below 0.9)
# Outline: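 RUES2-GLR human pluripotent cells were seeded 24 h, then differentiated toward endoderm for 48 h with two chemical exposures 24 h apart (10-point series, 1 nM - 200 uM). Nuclei-stained fixed cells were imaged; endpoint is percent change in SOX17+ cells versus 0.2% DMSO.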
smiles,measurement,setting,value
O=C(Nc1ccc2c(O)c(N=Nc3ccc(N=Nc4ccc(S(=O)(=O)O)cc4)cc3)c(S(=O)(=O)O)cc2c1)c1ccccc1,AC50,[1],16.6 µM (active)
O=C(CC(=O)c1ccccc1)c1ccccc1,AC50,[1],8.66 µM (active)
Clc1ccc(C(c2ccccc2Cl)C(Cl)Cl)cc1 (stereo not drawn),AC50,[1],1.79 µM (active)
CCCCC(CC)COC(=O)c1ccc(O)cc1 (stereo not drawn),AC50,[1],5.72 µM (active)
CC(C)NCC(O)COc1ccc(CC(N)=O)cc1 (stereo not drawn),outcome,[2],inactive
N[C@@H](Cc1cc(I)c(Oc2cc(I)c(O)c(I)c2)c(I)c1)C(=O)O,AC50,[1],0.0273 µM (active)
FC(F)(F)COCC(F)(F)F,outcome,[3],inactive
same,outcome,[4],inactive
same,outcome,[5],inactive
same,outcome,[6],inactive
same,outcome,[7],inactive
same,outcome,[8],inactive
same,outcome,[9],inactive
same,outcome,[10],inactive
same,outcome,[11],inactive
COCCOCCOCCO,outcome,[12],inactive
same,outcome,[13],inactive
same,outcome,[14],inactive
CC(C)CCCCCCCCCCCCCCC(=O)O,AC50,[1],5.3 µM (active)
Oc1ccc2cc(SSc3ccc4cc(O)ccc4c3)ccc2c1,AC50,[1],0.423 µM (active)
O=[N+]([O-])c1ccc(O)cc1C(F)(F)F,AC50,[1],28.2 µM (active)
OCc1cccc(Oc2ccccc2)c1,AC50,[1],27.4 µM (active)
Cc1ccc(S(=O)(=O)Oc2ccc(N=Nc3ccc(-c4ccc(N=Nc5c(O)ccc6cc(S(=O)(=O)O)cc(S(=O)(=O)O)c56)c(C)c4)cc3C)cc2)cc1,AC50,[1],3.93 µM (active)
CCCCCCC(CO)CCCC (stereo not drawn),AC50,[1],24.2 µM (active)
O=CCc1ccccc1,AC50,[1],14.2 µM (active)
COc1ccc(N=Nc2cc(C)c(N=Nc3ccc(S(=O)(=O)O)cc3)cc2OC)cc1,AC50,[1],35.5 µM (active)
C=C[Si]1(C)O[Si](C)(C=C)O[Si](C)(C=C)O[Si](C)(C=C)O1 (stereo not drawn),outcome,[1],inactive
Oc1c(Cl)cc(Cl)c(Cl)c1Cc1c(O)c(Cl)cc(Cl)c1Cl,AC50,[2],2.11 µM (active)
same,outcome,[12],inactive
CS(=O)(=O)OCCCCOS(C)(=O)=O,outcome,[15],inactive
same,AC50,[16],14.6 µM (active)
same,AC50,[17],47.3 µM (active)
same,AC50,[18],77 µM (active)
same,outcome,[19],inactive
same,AC50,[20],44.5 µM (active)
O=C(c1ccccc1)C(O)c1ccccc1 (stereo not drawn),AC50,[1],15.9 µM (active)
COCCc1ccc(OCC(O)CNC(C)C)cc1 (stereo not drawn),outcome,[12],inactive
same,outcome,[13],inactive
same,outcome,[14],inactive
BrCc1cccc(Oc2ccccc2)c1,AC50,[1],23.3 µM (active)
CN(C)CCOC(C)(c1ccccc1)c1ccccn1 (stereo not drawn),outcome,[12],inactive
same,outcome,[13],inactive
same,outcome,[14],inactive
